According to PubChem BioAssay (Tox21):
Several values for one entry are separate records, joined by “and”; a condition that tells them apart may be missing. Equal values may be shown once. Inconclusive results are not listed. Entries that show only a call come without a potency. Some structures have more than one record in an assay (separate samples or runs), and their calls can disagree. Activity calls are given as the source filed them. Unless noted, the call rests on the fitted dose curve; in most records, active means well fitted curve in the direction sought with a large enough effect in the repeat runs; inconclusive means weak or mixed curves; inactive means no such curve, though single readings can be large; an effect the other way counts as inactive or inconclusive.

Columns and labels:
[1] = qHTS assay to identify small molecule agonists of the estrogen receptor alpha (ER-alpha) signaling pathway in the presence of an antagonist - cell viability counter screen (AID 1259386);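 further: cells exposed to compounds for 22 h at 37 °C before the viability read; nearly all actives have a fitted effect of over 30% in size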; further: potency means the concentration at half of the fitted maximal effect
How it was run: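 VM7Luc4E2 cells (endogenous full-length ER-alpha, 4×ERE-luciferase) were held 5 days in phenol red-free medium with 10% charcoal-stripped FBS, plated, then given 10.0nM ICI-182,780 and compounds at 15 concentrations for 22hr at 37C; viability read by CellTiter-Fluor fluorescence.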

[2] = target: Progesterone receptor (Homo sapiens) (UniProt P06401); assay: qHTS assay to identify small molecule agonists of the progesterone receptor (PR) signaling pathway (AID 1346784; calls by dose curve; further: nearly all actives have a fitted effect of over 30% in size)
Progesterone receptor (Homo sapiens), sequence (P06401 whole entry, looked up): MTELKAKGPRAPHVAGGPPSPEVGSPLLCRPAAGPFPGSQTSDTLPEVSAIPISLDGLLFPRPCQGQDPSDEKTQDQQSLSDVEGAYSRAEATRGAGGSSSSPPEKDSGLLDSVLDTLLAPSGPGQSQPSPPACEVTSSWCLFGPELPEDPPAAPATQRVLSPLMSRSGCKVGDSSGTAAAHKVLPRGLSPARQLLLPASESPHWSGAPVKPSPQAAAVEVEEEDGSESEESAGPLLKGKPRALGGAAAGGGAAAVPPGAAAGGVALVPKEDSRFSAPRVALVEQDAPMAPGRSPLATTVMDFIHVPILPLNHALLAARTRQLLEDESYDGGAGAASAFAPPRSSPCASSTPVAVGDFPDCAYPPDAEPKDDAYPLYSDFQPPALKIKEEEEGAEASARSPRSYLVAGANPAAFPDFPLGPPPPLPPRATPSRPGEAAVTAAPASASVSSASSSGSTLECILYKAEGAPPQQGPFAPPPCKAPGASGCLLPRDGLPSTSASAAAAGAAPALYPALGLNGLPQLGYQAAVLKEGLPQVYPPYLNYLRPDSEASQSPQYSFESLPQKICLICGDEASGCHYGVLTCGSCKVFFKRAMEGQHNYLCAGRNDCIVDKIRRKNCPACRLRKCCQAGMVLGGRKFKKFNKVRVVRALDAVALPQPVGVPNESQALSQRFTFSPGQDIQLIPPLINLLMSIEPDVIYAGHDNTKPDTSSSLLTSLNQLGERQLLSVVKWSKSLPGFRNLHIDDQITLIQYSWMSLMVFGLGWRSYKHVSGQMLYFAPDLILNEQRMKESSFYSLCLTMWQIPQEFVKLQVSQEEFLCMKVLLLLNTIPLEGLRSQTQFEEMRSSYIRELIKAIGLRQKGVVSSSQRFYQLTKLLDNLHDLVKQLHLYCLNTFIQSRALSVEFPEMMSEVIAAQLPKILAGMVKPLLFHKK
How it was run: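 PR-UAS-bla HEK 293T cells carrying a UAS-driven beta-lactamase reporter were seeded in medium with 2% charcoal-stripped FBS, preincubated 6 hr at 37C, then exposed to compounds in DMSO for 16 hr; agonism was read by LiveBLAzer B/G FRET fluorescence.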

[3] = target: Progesterone receptor (Homo sapiens) (UniProt P06401); assay: qHTS assay to identify small molecule antagonists of the progesterone receptor (PR) signaling pathway (AID 1346795; active means well fitted inhibition curve with a large enough effect in the signal ratio in the repeat runs, not every such curve was filed as active; the % refers to the signal ratio; further: potency means the concentration at half of the fitted maximal effect)
How it was run: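 PR-UAS-bla HEK293T cells carrying a UAS-driven beta-lactamase reporter were plated in medium with 2% charcoal-stripped FBS and rested 6 hr at 37C. Compounds were added with 1 nM R5020 (final) for 16 hr, then FRET substrate loaded 2 hr at room temperature.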

[4] = qHTS assay to identify small molecule antagonists of the progesterone receptor (PR) signaling pathway - cell viability counter screen (AID 1346798); further: nearly all actives have a fitted effect of over 50% in size; further: potency means the concentration at half of the fitted maximal effect
How it was run: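 PR-UAS-bla HEK293T cells in medium with 2% charcoal-stripped FBS were treated with compounds plus R5020 for 16 hr at 37C. Cell viability was then read by CellTiter-Glo luminescence after 30 min at room temperature in the same wells.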

[5] = qHTS assay to identify small molecule agonists of the progesterone receptor (PR) signaling pathway - cell viability counter screen (AID 1346799; calls by dose curve; further: nearly all actives have a fitted effect of over 45% in size)
How it was run: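 PR-UAS-bla HEK293T cells, 3,000 per well in medium with 2% charcoal-stripped FBS, were preincubated 6 hr at 37C, then exposed to compounds for 16 hr; viability was read as CellTiter-Glo luminescence after 30 min at room temperature.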

[6] = qHTS assay to identify small molecule antagonists of the TGF-beta/Smad signaling pathway - cell viability counter screen (AID 1346824); further: nearly all actives have a fitted effect of over 50% in size
How it was run: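 SBE-bla HEK 293T cells were plated overnight at 37 C, then given compounds in DMSO plus TGF-beta1 (added as 0.25 ng/mL solution) for 5 hr. After the bla read, CellTiter-Glo was added to the same wells and luminescence read after 30 min at room temperature.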

[7] = qHTS assay to identify small molecule agonists of the TGF-beta/Smad signaling pathway - cell viability counter screen (AID 1346829); further: top concentration of the series differs between compounds; nearly all actives have a fitted effect of over 45% in size
How it was run: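 Compound-treated SBE-bla HEK 293T cells (5 hr, 37 C) were assessed for viability with CellTiter-Glo in parallel with the reporter read.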

[8] = qHTS assay to identify small molecule agonists of the TGF-beta/Smad signaling pathway (AID 1346859; active means well fitted activation curve with a large enough effect in the signal ratio in the repeat runs, not every such curve was filed as active; the % refers to the signal ratio; further: series mostly up to about 77 µM)
How it was run: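 HEK 293T cells stably carrying a beta-lactamase reporter driven by the Smad binding element were seeded overnight, exposed to DMSO-dissolved compounds for 5 hr at 37 C, 5% CO2, then loaded with FRET substrate for 2 hr at room temperature.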

[9] = target: Thyrotropin-releasing hormone receptor (Homo sapiens) (UniProt P34981); assay: qHTS assay to identify small molecule antagonists of the thyrotropin-releasing hormone receptor (TRHR) signaling pathway (AID 1346877; active means well fitted inhibition curve with a large enough effect in the repeat runs, not every such curve was filed as active; further: potency means the concentration at half of the fitted maximal effect)
Thyrotropin-releasing hormone receptor (Homo sapiens), sequence (P34981 whole entry, looked up): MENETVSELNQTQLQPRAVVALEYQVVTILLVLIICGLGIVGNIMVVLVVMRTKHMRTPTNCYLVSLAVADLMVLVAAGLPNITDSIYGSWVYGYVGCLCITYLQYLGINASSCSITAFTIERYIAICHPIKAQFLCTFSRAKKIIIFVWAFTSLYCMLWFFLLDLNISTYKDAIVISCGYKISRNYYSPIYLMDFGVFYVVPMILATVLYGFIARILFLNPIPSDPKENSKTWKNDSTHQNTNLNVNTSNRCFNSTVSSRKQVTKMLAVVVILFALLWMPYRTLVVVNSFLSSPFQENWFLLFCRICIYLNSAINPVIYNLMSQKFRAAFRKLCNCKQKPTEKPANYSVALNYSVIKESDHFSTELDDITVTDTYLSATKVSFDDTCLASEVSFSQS
How it was run: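 TRHR-expressing HEK293 cells were seeded, cultured 18 h at 37 °C, then loaded with calcium dye for 2 h. Compounds were pre-incubated 5 min at room temperature before 1 nM TRH (final) was added, and kinetic fluorescence was recorded for 3 min.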

[10] = target: Thyrotropin-releasing hormone receptor (Homo sapiens) (UniProt P34981); assay: qHTS assay to identify small molecule agonists of the thyrotropin-releasing hormone receptor (TRHR) signaling pathway (AID 1346891; calls by dose curve; further: potency means the concentration at half of the fitted maximal effect; on activation: series mostly up to about 58 µM)
How it was run: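 TRHR-expressing HEK293 cells were plated 18 h at 37 °C/5% CO2, loaded with calcium dye 2 h at 37 °C, then given compound in DMSO; fluorescence was read kinetically for 3 min at 1 s intervals.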

[11] = Caspase-3/7 induction in HepG2 cells by small molecules, qHTS assay (AID 1346978); further: nearly all actives have a fitted effect of over 15% in size
How it was run: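 Wild-type HepG2 cells (2,000/well) were settled 5 h at 37 C, 5% CO2, then exposed to compounds in DMSO for 17 h. Caspase-3/7 activity was read by luminescence 30 min after adding Caspase-Glo 3/7 reagent at room temperature.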

[12] = Caspase-3/7 induction in CHO-K1 cells by small molecules, qHTS cell viability counter screen (AID 1346979); further: nearly all actives have a fitted effect of over 35% in size; further: potency means the concentration at half of the fitted maximal effect
How it was run: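 Wild-type CHO-K1 cells were seeded at 1,500 per well, rested 5hr at 37 C, then exposed to compounds in DMSO. After 16hr, CellTiter-Fluor reagent was added and fluorescence read 1hr later as the viability measure.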

[13] = Caspase-3/7 induction in CHO-K1 cells by small molecules, qHTS assay (AID 1346980); further: nearly all actives have a fitted effect of over 15% in size
How it was run: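 Wild-type cells were seeded at 1,500 per well and settled 5 hr at 37 C, 5% CO2, then exposed to DMSO-dissolved compounds for 17 hr. Caspase-Glo 3/7 reagent was added, and luminescence was read after 30min at room temperature.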

[14] = Caspase-3/7 induction in HepG2 cells by small molecules, qHTS cell viability counter screen (AID 1346981); further: nearly all actives have a fitted effect of over 30% in size; further: potency means the concentration at half of the fitted maximal effect
How it was run: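 Wild-type HepG2 cells (2,000/well) were allowed to settle for 5 hr at 37 C, 5% CO2, then dosed with compounds in DMSO by pin transfer. After 16 hr at 37 C, CellTiter-Fluor was added and fluorescence read 1 hr later.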

[15] = target: Nuclear receptor subfamily 1 group I member 2 (Homo sapiens) (UniProt O75469); assay: Human pregnane X receptor (PXR) small molecule agonists, qHTS assay (AID 1346982); further: nearly all actives have a fitted effect of over 35% in size; further: potency means the concentration at half of the fitted maximal effect
Nuclear receptor subfamily 1 group I member 2 (Homo sapiens), sequence (O75469 whole entry, looked up): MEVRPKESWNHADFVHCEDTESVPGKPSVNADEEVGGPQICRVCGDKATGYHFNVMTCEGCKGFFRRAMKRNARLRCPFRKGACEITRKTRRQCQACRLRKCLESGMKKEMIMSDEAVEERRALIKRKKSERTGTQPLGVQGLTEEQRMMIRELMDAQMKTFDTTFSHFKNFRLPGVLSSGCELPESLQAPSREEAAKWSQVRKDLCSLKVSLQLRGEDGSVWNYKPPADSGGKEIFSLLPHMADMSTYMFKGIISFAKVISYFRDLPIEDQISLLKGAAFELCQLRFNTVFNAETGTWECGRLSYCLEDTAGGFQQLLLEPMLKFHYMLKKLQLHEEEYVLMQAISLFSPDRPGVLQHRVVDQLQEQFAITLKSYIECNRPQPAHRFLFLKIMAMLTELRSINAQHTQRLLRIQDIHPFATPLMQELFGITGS
How it was run: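 PXR-Luc HepG2 cells (CYP3A4 promoter-driven luciferase) were seeded in medium with 5% charcoal-stripped FBS, left 5 hr at 37 C, then exposed to compounds in DMSO for 24 hr. Luminescence was read after ONE-Glo addition.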

[16] = target: Cytochrome P450 2D6 (Homo sapiens) (UniProt P10635); assay: Cytochrome P450 Family 2 Subfamily D Member 6 (CYP2D6) small molecule antagonists: luciferase reporter qHTS assay (AID 1671196); further: nearly all actives have a fitted effect of over 50% in size; further: potency means the concentration at half of the fitted maximal effect
Cytochrome P450 2D6 (Homo sapiens), sequence (P10635 whole entry, looked up): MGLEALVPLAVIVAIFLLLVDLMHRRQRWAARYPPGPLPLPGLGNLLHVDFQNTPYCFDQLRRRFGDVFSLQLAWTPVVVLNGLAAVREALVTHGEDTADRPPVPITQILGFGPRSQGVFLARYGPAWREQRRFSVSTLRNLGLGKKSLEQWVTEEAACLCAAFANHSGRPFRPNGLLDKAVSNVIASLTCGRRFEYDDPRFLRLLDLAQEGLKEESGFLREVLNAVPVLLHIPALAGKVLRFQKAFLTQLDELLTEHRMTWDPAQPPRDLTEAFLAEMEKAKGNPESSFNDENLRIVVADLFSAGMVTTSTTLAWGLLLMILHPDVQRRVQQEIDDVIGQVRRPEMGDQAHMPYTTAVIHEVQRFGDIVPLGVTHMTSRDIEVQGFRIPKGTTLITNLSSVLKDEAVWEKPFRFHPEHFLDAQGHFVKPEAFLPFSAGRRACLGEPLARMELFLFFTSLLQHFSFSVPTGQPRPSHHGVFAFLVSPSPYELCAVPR
How it was run: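 CYP2D6 enzyme–substrate mix was held with compound for 10 min at room temperature, then NADPH regeneration solution was added and the reaction ran 1 h at room temperature. Luciferin product was detected by luminescence after 20 min with detection reagent.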

[17] = Human pregnane X receptor (PXR) small molecule agonists, qHTS cell viability counter screen (AID 1346977); further: nearly all actives have a fitted effect of over 50% in size
How it was run: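 PXR-Luc HepG2 cells in medium with 5% charcoal-stripped FBS were pre-incubated 5hr, then exposed to compounds for 24hr at 37C. Viability was read in the same wells by CellTiter-Fluor fluorescence, reagent added after 23hr with a 1hr incubation.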

[18] = target: Nuclear receptor subfamily 1 group I member 2 (Rattus norvegicus) (UniProt Q9R1A7); assay: Rat pregnane X receptor (rPXR) activation by small molecules, qHTS assay (AID 1346983); conditions: rPXR luciferase reporter cells, One-Glo luminescence, 24 h; max activation: stronger effect = higher value; further: nearly all actives have a fitted effect of over 20% in size
Nuclear receptor subfamily 1 group I member 2 (Rattus norvegicus), sequence (Q9R1A7 whole entry, looked up): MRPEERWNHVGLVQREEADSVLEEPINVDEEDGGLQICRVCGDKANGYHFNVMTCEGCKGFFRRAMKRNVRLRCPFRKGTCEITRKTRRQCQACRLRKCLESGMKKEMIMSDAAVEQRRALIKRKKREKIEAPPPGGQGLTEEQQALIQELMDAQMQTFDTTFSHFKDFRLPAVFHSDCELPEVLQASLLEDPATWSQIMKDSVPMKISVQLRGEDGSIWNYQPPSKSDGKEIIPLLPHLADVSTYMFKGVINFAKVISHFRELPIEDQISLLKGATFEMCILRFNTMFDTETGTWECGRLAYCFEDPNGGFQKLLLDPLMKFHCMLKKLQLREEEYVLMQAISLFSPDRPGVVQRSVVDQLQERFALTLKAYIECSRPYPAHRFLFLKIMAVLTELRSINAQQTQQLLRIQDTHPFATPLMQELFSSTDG
How it was run: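 Cell-based rPXR luciferase reporter assay, 2,000 cells per well, rested 5hr at 37 C before compound addition in DMSO, then 24 hr at 37 C. One-Glo reagent was added and luminescence read after 30 min at room temperature.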

## CCCCCCC(C)O (stereo not drawn)
[1]
  Potency: inactive
[2]
  Potency: inactive
[3]
  Potency: inactive
[4]
  Potency: inactive
[5]
  Potency: inactive
[6]
  Potency: inactive
[7]
  Potency: inactive
[8]
  outcome: inactive
[9]
  Potency: inactive
[10]
  Potency: inactive
[11]
  Potency: inactive
[12]
  Potency: inactive
[13]
  Potency: inactive
[14]
  Potency: inactive
[15]
  Potency: inactive
[16]
  Potency: inactive

## Nc1cc(Cl)c(N)c(Cl)c1
[1]
  Potency: inactive
[2]
  Potency: inactive
[3]
  Potency: inactive
[4]
  Potency: inactive
[5]
  Potency: inactive
[6]
  Potency: inactive
[7]
  Potency: inactive
[8]
  outcome: inactive
[10]
  Potency: inactive
[17]
  Potency: inactive
[12]
  Potency: inactive
[13]
  Potency: inactive
[15]
  Potency: 68 µM (active) and 54.5 µM (active)
[16]
  Potency: 25 µM (active)

## C=CC(=O)OCCCC
[1]
  Potency: inactive
[2]
  Potency: inactive
[3]
  Potency: inactive
[4]
  Potency: inactive
[5]
  Potency: inactive
[6]
  Potency: inactive
[7]
  Potency: inactive
[8]
  outcome: inactive
[9]
  Potency: inactive
[10]
  Potency: inactive
[17]
  Potency: inactive
[11]
  Potency: inactive
[12]
  Potency: inactive
[13]
  Potency: inactive
[14]
  Potency: inactive
[15]
  Potency: inactive
[16]
  Potency: inactive

## Nc1ccc(N)c(Cl)c1
[1]
  Potency: 61.1 µM (active)
[2]
  Potency: inactive
[3]
  Potency: 27.3 µM (active)
[4]
  Potency: inactive
[5]
  Potency: inactive
[6]
  Potency: inactive
[7]
  Potency: inactive
[8]
  outcome: inactive
[9]
  Potency: inactive and 30.2 µM (active)
[10]
  Potency: inactive and 4.9 µM (active)
[11]
  Potency: inactive
[12]
  Potency: 61 µM (active) and 54.5 µM (active)
[13]
  Potency: inactive
[14]
  Potency: 68.5 µM (active)
[15]
  Potency: 21.6 µM (active) and 48.6 µM (active)

## CC/C(=C(/CC)c1ccc(O)cc1)c1ccc(O)cc1
[1]
  Potency: inactive
[2]
  Potency: inactive
[3]
  Potency: 12.2 µM (active)
[4]
  Potency: 60.6 µM (active)
[5]
  Potency: inactive
[6]
  Potency: inactive
[7]
  Potency: inactive
[8]
  outcome: inactive
[10]
  Potency: inactive
[11]
  Potency: inactive
[12]
  Potency: 60.6 µM (active) and 61.1 µM (active) and 26.6 µM (active)
[13]
  Potency: inactive
[14]
  Potency: inactive
[18]
  max activation: 5.39% (inactive)

## O=C(O)c1ccc(O)cc1
[1]
  Potency: inactive
[2]
  Potency: inactive
[3]
  Potency: inactive
[4]
  Potency: inactive
[5]
  Potency: inactive
[6]
  Potency: inactive
[7]
  Potency: inactive
[8]
  outcome: inactive
[9]
  Potency: inactive
[10]
  Potency: inactive
[17]
  Potency: inactive
[12]
  Potency: inactive
[13]
  Potency: inactive
[15]
  Potency: inactive

## CCCCCCCCCCCCCO
[1]
  Potency: inactive
[2]
  Potency: inactive
[3]
  Potency: inactive
[4]
  Potency: inactive
[5]
  Potency: inactive
[6]
  Potency: inactive
[7]
  Potency: inactive
[8]
  outcome: inactive
[9]
  Potency: inactive
[11]
  Potency: inactive
[12]
  Potency: inactive
[13]
  Potency: inactive
[15]
  Potency: inactive
